Test results: PubChem BioAssay
Active and inactive are the calls of the source. Unless noted, how the calls were made is not given here.

How the values were obtained:
[1] = compounds binding Alexa647 anti-His antibody – biochemical, small-molecule microarray, 635 nm fluorescence, artefact control for SMM control protein annotation, primary screen (AID 1128); settings: higher = more signal;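 further: score merges feature fluorescence with signal-to-noise for each printed compound spot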
[2] = tested on: Human papillomavirus type 1a E7 protein (residues 1-88); assay: HPV1a E7 small-molecule binders, primary screen, biochemical, small-molecule microarray, residues 1-88, 635 nm (AID 1129); settings: small-molecule microarray binding, fluorescence 635 nm; higher = more signal
[3] = biological target: Focal adhesion kinase 1 (Homo sapiens) (UniProt Q05397); assay: PTK2 protein binding on printed compound slides – biochemical, small-molecule microarray, 635/667 nm fluorescence, BSA, DTT, primary screen (AID 1130); settings: 635 nm fluorescence, higher = more signal;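 further: composite of spot emission at 667 nm and signal to noise over triplicate slides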
[4] = tested on: Fibrinogen (Alexa647-labelled); assay: Alexa647-fibrinogen binding to printed small molecules – biochemical, small-molecule microarray, 635/667 nm fluorescence, artefact control for SMM control-protein annotation, profiling panel (AID 1131); settings: fibrinogen-A647 binding fluorescence, higher = more signal;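 further: z-score merges 667 nm fluorescence with per-spot signal-to-noise over triplicate slides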
[5] = biological target: Follistatin (Homo sapiens) (UniProt P19883); assay: FST protein binding to printed compounds – biochemical, small-molecule microarray, 635/667 nm fluorescence, primary screen (AID 1132); settings: 635 nm fluorescence, higher = more signal
[6] = biological target: Fibroblast growth factor 2 (Homo sapiens) (UniProt P09038); assay: basic fibroblast growth factor binding to printed compounds – biochemical, small-molecule microarray, 635/667 nm fluorescence, primary screen (AID 1133); settings: FGF2, fluorescence 635/667, higher = more signal
[7] = JC-1 mitochondrial potential readout, lung cancer cells – cell-based, A549, JC-1 fluorescence, basal, 24 h, 100 nL, profiling panel (AID 1138); settings: higher = more signal;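 further: A549 lung adenocarcinoma cells under basal conditions with no added stimulus; test concentration not given here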
[8] = tested on: Lefty1; assay: Lefty1 protein binding to printed compounds – biochemical, small-molecule microarray, 635/667 nm fluorescence, primary screen (AID 1139); settings: fluorescence 635/667, higher = more signal
[9] = tested on: wheat germ agglutinin (Triticum aestivum), Alexa647-labelled; assay: Alexa647-WGA lectin binding to printed small molecules – biochemical, small-molecule microarray, 635/667 nm fluorescence, artefact control for SMM control-protein annotation, profiling panel (AID 1140); settings: WGA-A647 binding, 635 nm fluorescence, higher = more signal;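 further: score merges 667 nm feature emission with signal to noise over triplicate slides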
[10] = biological target: Luciferin 4-monooxygenase (Photinus pyralis) (UniProt P08659); assay: inhibition of purified Photinus pyralis luciferase – biochemical, luminescence, purified enzyme, 2006 set, primary screen (AID 1141); settings: purified firefly luciferase, SteadyGlo luminescence, 30 min; higher = more signal, called active from +8 up or from −8 down;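 further: cell-free assay with purified firefly luciferase at 100 ng per well in PBS; test concentration not given here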
[11] = tested on: Wnt5a (protein binding on small-molecule microarray); assay: small molecules binding Wnt5a protein – biophysical, small-molecule microarray, 635/667 nm fluorescence, primary screen (AID 1142); settings: 635 nm fluorescence, higher = more signal;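 further: fluorescence read at 667 nm with signal to noise per printed feature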
[12] = ATP-based viability of Huh7 replicon cells – cell-based, CellTiter-Glo luminescence, basal, 48 h, cytotoxicity control for HCV replication inhibitor project, primary screen (AID 1143); settings: higher = more signal, called active from +8 up or from −8 down;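 further: Huh7 hepatoma cells carrying a hepatitis C replication reporter with no stimulus; test concentration not given here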
[13] = Pseudomonas biofilm growth suppression – PAO1 strain, BacTiter-Glo luminescence, LB-PBS, primary screen (AID 1144); settings: P. aeruginosa PAO1 biofilm, 12 h, higher = more signal
[14] = basal CRE-LacZ reporter activity in PC12 – cell-based, unstimulated, primary screen (AID 1145); settings: no forskolin, luminescence, 4.5 h, higher = more signal, called active from +8 up or from −8 down
[15] = forskolin-driven CRE-LacZ activity in PC12 – cell-based, CRE-LacZ reporter, forskolin-stimulated, primary screen (AID 1146); settings: luminescence, 4.5 h, higher = more signal, called active from +8 up or from −8 down;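 further: PC12 cells with 6xCRE LacZ reporter stimulated by forskolin 10 µM; beta-galactosidase reporter signal reflecting CREB driven transcription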
[16] = biological target: Streptavidin (Streptomyces avidinii) (UniProt P22629); assay: compounds binding control protein streptavidin – biophysical, small-molecule microarray, 635/667 nm fluorescence, artefact control for SMM compound annotation, primary screen (AID 1147); settings: higher = more signal;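 further: signal reflects streptavidin binding to arrayed compounds as a control protein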
[17] = probe aInhba binding on compound microarray – biochemical, small-molecule microarray, 635/667 nm fluorescence, primary screen (AID 1148); settings: higher = more signal;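 further: score merges 667nm spot fluorescence with signal-to-noise for antibody binding to printed compounds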
[18] = biological target: Torsin-1A (Homo sapiens) (UniProt O14656); assay: TOR1A wild-type binding on microarray – cell lysate, small-molecule microarray, lysate, 635/667 nm, primary screen (AID 1149); settings: COS7 hTOR1A-WT lysate, 635 nm fluorescence, higher = more signal
[19] = biological target: Torsin-1A (Homo sapiens) (UniProt O14656); assay: torsin A mutant lysate binding on microarrays – cell lysate, small-molecule microarray, COS7 lysate, 635/667 nm fluorescence, primary screen (AID 1150); settings: COS7 hTOR1A mutant lysate, 635 nm fluorescence, higher = more signal;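 further: score pools 667 nm emission and signal to noise measuring lysate protein binding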
[20] = tested on: Sonic hedgehog protein (Shh); assay: Sonic hedgehog microarray binding compounds – biochemical, small-molecule microarray, 635/667 nm fluorescence, primary screen (AID 1151); settings: 635 nm fluorescence, higher = more signal;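 further: Shh protein binding to compounds spotted on small-molecule microarray slides; score combines spot fluorescence intensity with signal-to-noise across triplicate slides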

Fibroblast growth factor 2 (Homo sapiens), sequence (P09038 whole entry, looked up): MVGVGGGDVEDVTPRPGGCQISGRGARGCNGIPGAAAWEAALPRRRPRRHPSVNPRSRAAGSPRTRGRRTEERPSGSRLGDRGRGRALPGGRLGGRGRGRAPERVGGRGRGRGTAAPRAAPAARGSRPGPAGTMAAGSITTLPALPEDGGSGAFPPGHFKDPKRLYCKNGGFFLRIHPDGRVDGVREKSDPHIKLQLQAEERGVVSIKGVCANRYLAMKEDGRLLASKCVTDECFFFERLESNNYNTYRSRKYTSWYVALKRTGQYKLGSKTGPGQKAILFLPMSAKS
Torsin-1A (Homo sapiens), sequence (O14656 whole entry, looked up): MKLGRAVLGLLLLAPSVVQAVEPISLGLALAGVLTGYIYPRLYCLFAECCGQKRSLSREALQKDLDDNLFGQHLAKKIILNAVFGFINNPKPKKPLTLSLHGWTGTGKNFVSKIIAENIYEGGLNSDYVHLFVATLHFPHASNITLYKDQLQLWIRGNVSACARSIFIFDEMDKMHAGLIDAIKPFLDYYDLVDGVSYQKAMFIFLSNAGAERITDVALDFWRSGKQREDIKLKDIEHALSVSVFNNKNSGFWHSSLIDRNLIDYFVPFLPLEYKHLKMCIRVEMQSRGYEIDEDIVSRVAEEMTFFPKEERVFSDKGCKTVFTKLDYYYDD
Focal adhesion kinase 1 (Homo sapiens), sequence (Q05397 whole entry, looked up): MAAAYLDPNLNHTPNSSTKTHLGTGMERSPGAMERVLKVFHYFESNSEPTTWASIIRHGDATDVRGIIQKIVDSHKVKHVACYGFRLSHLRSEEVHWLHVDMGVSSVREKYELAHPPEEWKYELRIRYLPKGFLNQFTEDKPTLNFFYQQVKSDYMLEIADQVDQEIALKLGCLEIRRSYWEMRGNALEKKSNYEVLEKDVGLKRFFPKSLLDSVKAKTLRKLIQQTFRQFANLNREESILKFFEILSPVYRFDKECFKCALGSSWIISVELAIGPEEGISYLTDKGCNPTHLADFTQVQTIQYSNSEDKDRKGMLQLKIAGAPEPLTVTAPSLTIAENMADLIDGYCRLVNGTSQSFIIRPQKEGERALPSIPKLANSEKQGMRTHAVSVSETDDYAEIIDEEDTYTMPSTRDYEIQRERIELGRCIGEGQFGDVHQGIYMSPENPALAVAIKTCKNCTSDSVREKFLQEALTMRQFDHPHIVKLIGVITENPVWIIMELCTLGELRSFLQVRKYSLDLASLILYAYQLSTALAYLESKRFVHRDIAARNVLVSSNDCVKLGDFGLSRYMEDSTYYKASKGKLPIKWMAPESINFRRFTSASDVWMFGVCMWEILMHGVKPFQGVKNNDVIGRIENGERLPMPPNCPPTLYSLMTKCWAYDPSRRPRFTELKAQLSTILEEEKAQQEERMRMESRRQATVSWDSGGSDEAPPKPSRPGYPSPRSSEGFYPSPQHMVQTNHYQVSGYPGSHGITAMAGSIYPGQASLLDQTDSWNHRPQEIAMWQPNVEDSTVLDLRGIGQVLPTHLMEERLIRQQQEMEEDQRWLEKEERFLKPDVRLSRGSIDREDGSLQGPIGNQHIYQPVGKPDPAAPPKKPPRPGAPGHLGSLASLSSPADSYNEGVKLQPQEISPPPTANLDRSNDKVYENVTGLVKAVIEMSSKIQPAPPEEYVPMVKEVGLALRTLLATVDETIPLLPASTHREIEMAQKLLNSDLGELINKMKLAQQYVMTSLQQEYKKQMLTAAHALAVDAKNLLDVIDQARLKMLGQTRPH
Follistatin (Homo sapiens), sequence (P19883 whole entry, looked up): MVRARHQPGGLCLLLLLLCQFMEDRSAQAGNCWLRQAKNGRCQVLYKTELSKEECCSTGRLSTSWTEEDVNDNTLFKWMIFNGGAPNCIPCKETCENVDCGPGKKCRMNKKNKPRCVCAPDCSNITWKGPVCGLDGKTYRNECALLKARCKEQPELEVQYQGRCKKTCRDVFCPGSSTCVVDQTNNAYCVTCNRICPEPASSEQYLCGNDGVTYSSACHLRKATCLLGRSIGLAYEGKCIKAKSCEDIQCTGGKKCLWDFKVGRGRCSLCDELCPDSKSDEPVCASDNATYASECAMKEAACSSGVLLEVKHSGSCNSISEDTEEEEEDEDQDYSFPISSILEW
Luciferin 4-monooxygenase (Photinus pyralis), sequence (P08659 whole entry, looked up): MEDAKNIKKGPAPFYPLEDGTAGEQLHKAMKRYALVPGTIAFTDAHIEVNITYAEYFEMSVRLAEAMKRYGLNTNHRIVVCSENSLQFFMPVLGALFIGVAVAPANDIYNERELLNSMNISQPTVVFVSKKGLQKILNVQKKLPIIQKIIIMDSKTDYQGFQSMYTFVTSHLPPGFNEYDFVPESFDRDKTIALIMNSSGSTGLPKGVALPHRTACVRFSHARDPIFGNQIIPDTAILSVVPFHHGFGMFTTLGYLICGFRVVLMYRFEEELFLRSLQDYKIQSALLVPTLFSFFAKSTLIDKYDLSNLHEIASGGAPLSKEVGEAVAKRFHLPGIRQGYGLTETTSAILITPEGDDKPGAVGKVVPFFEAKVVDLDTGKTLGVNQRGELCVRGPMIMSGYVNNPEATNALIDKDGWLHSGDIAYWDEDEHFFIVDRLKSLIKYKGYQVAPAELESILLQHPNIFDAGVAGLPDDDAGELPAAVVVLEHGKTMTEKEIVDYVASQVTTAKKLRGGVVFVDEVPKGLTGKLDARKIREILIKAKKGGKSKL
Streptavidin (Streptomyces avidinii), sequence (P22629 whole entry, looked up): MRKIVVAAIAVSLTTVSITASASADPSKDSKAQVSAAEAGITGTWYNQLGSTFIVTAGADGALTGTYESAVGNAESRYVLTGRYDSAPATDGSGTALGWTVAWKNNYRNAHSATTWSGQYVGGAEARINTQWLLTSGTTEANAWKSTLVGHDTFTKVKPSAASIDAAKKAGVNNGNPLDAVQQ

Row | Structure (SMILES) | composite z-score [1] | composite z-score [2] | composite z-score [3] | composite z-score [4] | composite z-score [5] | composite z-score [6] | z-score [7] | composite z-score [8] | composite z-score [9] | z-score [10] | composite z-score [11] | z-score [12] | z-score [13] | z-score [14] | z-score [15] | composite z-score [16] | composite z-score [17] | composite z-score [18] | composite z-score [19] | composite z-score [20]
1 | CC(C)C[C@H](NC(=O)CCC1CC(OC(=O)NCc2cccc3ccccc23)CC2(CCCC(COC(=O)NCc3ccccc3)O2)O1)C(=O)NCC(c1ccccc1)c1ccccc1 (stereo not given in full) | 0.231 | 1.13 | 0.383 | 0.803 | 0.909 | 1.27 | 1.09 | 1.07 | 0.493 | 0.43 (inactive) | 0.451 | -0.363 (inactive) | -0.434 (inactive) | -0.258 (inactive) | 0.728 (inactive) | 0.396 | -0.0963 | 0.317 | 0.0582 | 0.954
2 | CC(C)=CCCC(C)=CCON=C1C[C@@H](O)[C@@H](O)[C@@H]2[C@@H]3C(=O)N(C4CCCCC4)C(=O)[C@@H]3CC[C@@H]12 | -0.216 | 0.0286 | 0.0165 | -0.229 | 0.831 | 0.417 | -0.64 | 0.791 | -0.0783 | 0.335 (inactive) | 0.24 | -0.592 (inactive) | 0.233 (inactive) | 0.517 (inactive) | 0.13 (inactive) | -0.0037 | -0.0719 | 0.184 | 0.288 | 1.08
3 | CON=C[C@@H](C)[C@H](OCc1ccccc1)C(C)C | -0.032 | -1.2 | 0.119 | -0.734 | 0.359 | 0.211 | -1.1 | 0.347 | -0.195 | 0.592 (inactive) | 0.103 | -1.83 (inactive) | -1.54 (inactive) | 0.987 (inactive) | -0.278 (inactive) | -0.0087 | -0.0963 | 0.537 | -0.253 | 0.224
4 | C[C@@H]1CC[C@H]2C(=O)O[C@@H](COc3ccc(C(C)(C)C)cc3)CN2[C@@H]1c1ccc(Br)cc1 | 2.71 | -0.741 | 0.225 | 0.172 | -0.0473 | -0.62 | 0.841 | -0.255 | -0.383 | -0.864 (inactive) | -0.176 | 0.301 (inactive) | 0.256 (inactive) | 0.764 (inactive) | 0.403 (inactive) | -0.259 | -0.0987 | -0.351 | -0.188 | -0.445
5 | COC(=O)CC=C[C@@H](C)[C@@H](C=NOC(C)CN1CCCc2nc(C)c(C)cc21)OC (stereo not given in full) | 0.333 | 0.464 | 0.0673 | 0.233 | 0.6 | 0.604 | -0.27 | 0.677 | -0.0665 | 0.423 (inactive) | 0.17 | 0.431 (inactive) | 0.764 (inactive) | -0.64 (inactive) | 0.632 (inactive) | 1.21 | 0.098 | 0.254 | 0.0852 | 0.655
6 | C[C@@H](c1ccccc1)N1C(=O)[C@H]2[C@H]3[C@H](O)[C@H](O)CC(=O)[C@H]3CC[C@H]2C1=O | 0.335 | 0.654 | 0.336 | 0.747 | 0.213 | 0.284 | 0.911 | 0.134 | 0.0458 | -1.36 (inactive) | 0.0027 | -0.273 (inactive) | 0.257 (inactive) | -0.113 (inactive) | 0.209 (inactive) | 0.182 | -0.145 | 0.0683 | 0.452 | 0.374
7 | C=CC1=C[C@H](O)[C@@H]2O[C@@H]2C12OCCCO2 | 0.837 | 0.661 | 0.172 | 0.429 | -0.285 | 0.151 | -0.722 | 0.0863 | -0.159 | 0.571 (inactive) | 0.398 | 0.17 (inactive) | 0.658 (inactive) | -0.0732 (inactive) | 0.197 (inactive) | 0.281 | -0.0695 | 0.468 | 0.752 | -0.262
8 | C[C@H]1CC[C@H]2C(=O)O[C@H](COc3ccc(C(C)(C)C)cc3)CN2[C@@H]1c1ccc(Br)cc1 | 2.63 | 0.243 | 0.189 | 0.503 | 0.0469 | -0.101 | 0.972 | 0.395 | 0.034 | -1.73 (inactive) | -0.185 | -1.47 (inactive) | -0.239 (inactive) | 1.72 (inactive) | -0.466 (inactive) | 0.0762 | -0.0021 | 0.188 | 0.3 | 0.48
9 | CC(=O)OC[C@H]1OC(ON=CC[C@@H]2C=C[C@H](OC(C)=O)[C@@H](COC(C)=O)O2)[C@H](OC(C)=O)[C@@H](OC(C)=O)[C@@H]1OC(C)=O (stereo not given in full) | 2.8 | 0.268 | 0.282 | 0.106 | -0.494 | 0.0994 | -0.99 | -0.101 | -0.223 | 1.11 (inactive) | 0.066 | -0.697 (inactive) | -0.133 (inactive) | 0.327 (inactive) | 0.915 (inactive) | 0.559 | -0.126 | 0.37 | 0.877 | -0.499
10 | CO[C@@H]1C=CCC(=O)N[C@@H](C)C(=O)OC[C@@H](OC)[C@H](C)CCCC(=O)OC[C@H]1C | 2.07 | -1.64 | -0.195 | -1.64 | 1.39 | 0.343 | -0.393 | 1.37 | -0.268 | 1.13 (inactive) | 0.122 | -0.468 (inactive) | -0.499 (inactive) | -0.808 (inactive) | 0.0561 (inactive) | 0.253 | -0.101 | 3.16 | 2.84 | 1.71
11 | C[C@@H](ON=C1[C@H]2CCn3c(=O)n(-c4ccccc4)c(=O)n3[C@H]2[C@H](O)[C@@H]2O[C@H]12)c1cn([C@@H]2COC[C@H]2O)nn1 | -0.0522 | 0.619 | 0.0584 | 0.544 | 0.414 | 0.433 | -0.339 | 0.691 | 0.0978 | 0.704 (inactive) | 0.134 | 0.981 (inactive) | 0.58 (inactive) | 0.085 (inactive) | 0.258 (inactive) | 0.189 | 0.0028 | 0.436 | 0.63 | 0.438
